Screening results from PubChem.
TDP1 block: inhibitors of human tyrosyl-DNA phosphodiesterase TDP1 | Q9NUW8 | recombinant TDP1, AlphaScreen DNA substrate cleavage | Potency, µM (titrated, usually from 130 µM), without a hit: at the highest dose activity change, negative = inhibition, actives largely listed as inhibitors | 350,000 compounds, 0.28% hits; note: % is set by controls: 0 for no effect and ±100 for the full control effect; nearly all actives have a fitted effect of over 40% in size
Target sequence (Q9NUW8 whole entry, looked up): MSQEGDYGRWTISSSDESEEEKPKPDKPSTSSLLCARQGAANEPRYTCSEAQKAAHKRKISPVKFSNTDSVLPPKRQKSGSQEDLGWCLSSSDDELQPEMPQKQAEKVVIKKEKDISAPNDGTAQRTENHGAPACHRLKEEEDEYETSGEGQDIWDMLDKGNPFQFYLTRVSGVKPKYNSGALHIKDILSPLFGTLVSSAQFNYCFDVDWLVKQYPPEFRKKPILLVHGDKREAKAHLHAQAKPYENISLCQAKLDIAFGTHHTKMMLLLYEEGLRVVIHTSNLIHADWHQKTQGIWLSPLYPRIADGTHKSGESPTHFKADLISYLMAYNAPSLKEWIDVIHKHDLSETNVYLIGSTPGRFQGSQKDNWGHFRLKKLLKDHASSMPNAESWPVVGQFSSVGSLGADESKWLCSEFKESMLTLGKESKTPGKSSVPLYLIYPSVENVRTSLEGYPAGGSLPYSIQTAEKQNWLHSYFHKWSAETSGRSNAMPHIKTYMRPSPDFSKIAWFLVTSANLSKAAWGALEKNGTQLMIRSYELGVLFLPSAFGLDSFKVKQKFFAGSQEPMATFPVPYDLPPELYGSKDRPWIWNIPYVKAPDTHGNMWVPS
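Recombinant E. coli-expressed Tdp1 (1 nM) preincubated with compound 15 min at RT, then 5'-biotin/3'-phosphotyrosine-FITC DNA substrate (15 nM) added for 5 min. AlphaScreen beads (10 ug/ml) added, 10 min RT; tyrosine-FITC cleavage read as signal loss.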
JMJD2A Tudor inh: inhibitors of human JMJD2A Tudor domain | Potency, µM (highest dose often 114 µM), for inactives: at the top dose activity change, negative = inhibition, most hits filed as inhibitors | O75164 | 390,000 compounds, 4.4% hits | AlphaScreen JMJD2A-Tudor / H3K4me3 peptide binding; note: % is set by controls: 0 for no effect and ±100 for the full control effect; nearly all actives have a fitted effect of over 50% in size
HP1b binding inh: HP1-beta chromodomain-methylated histone interaction inhibition. P83916. AlphaScreen HP1-beta / biotin-H3K9me3 peptide binding. Potency, µM (doses to about 114 µM), inactives show top-dose activity change, negative = inhibition, most hits filed as inhibitors. 390,000 compounds, 0.56% hits. AID 540317; note: nearly all actives have a fitted effect of over 70% in size
Target sequence (P83916 whole entry, looked up): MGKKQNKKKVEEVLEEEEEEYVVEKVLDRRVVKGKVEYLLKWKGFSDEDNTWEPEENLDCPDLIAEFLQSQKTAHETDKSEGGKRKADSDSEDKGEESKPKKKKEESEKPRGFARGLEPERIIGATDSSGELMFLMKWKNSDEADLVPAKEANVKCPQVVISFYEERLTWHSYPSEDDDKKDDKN
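AlphaScreen: HP1-beta (50 nM) preformed 30 min with biotin-H3(1-18)K9me3 peptide (50 nM) in PBS pH 7.4, 0.01% Tween-20. Compound added for 30 min at RT, then streptavidin donor/nickel chelate acceptor beads (10 ug/mL) for 30 min.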
Sfp inh: inhibitors of Bacillus subtilis Sfp phosphopantetheinyl transferase; Q9F4F7; Biochemical Sfp PPTase activity, qHTS; Potency, µM, inactives show largest response in the series, negative = inhibition, hits mostly inhibitors; 310,000 compounds, 3.5% hits; AID 1490;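 note: the enzyme is Sfp with the accession as filed and its product quenches rhodamine fluorescence; 0% = enzyme reaction without inhibitor and -100% = no enzyme wells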
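Fluorescence-quenching assay: 15 nM Sfp-PPTase preincubated 15 min at room temperature with compound, then 5 uM rhodamine-CoA and 12.5 uM BHQ-2-labelled YbbR peptide added. Fluorescence (ex 525/em 598 nm) read at start and after 30 min; difference gives rate.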
BAZ2B block: blocks human BAZ2B; Potency, µM (highest dose often 114 µM), inactives show at the highest dose activity change, negative = inhibition, hits mostly inhibitors; AlphaScreen BAZ2B-H3K14Ac peptide displacement; 360,000 compounds, 4.4% hits; note: % is set by controls: 0 for no effect and ±100 for the full control effect; nearly all actives have a fitted effect of over 60% in size
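Inhibition is scored as reduced AlphaScreen emission. The BAZ2B/b-H3(5-23)K14Ac complex (50 nM each) in PBS pH 7.4, 0.01% Tween-20 meets compound (up to 110 uM) for 30 min at RT before bead addition.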
G9a inh: G9a (human) methyltransferase inhibition | Q96KQ7 | Potency, µM (series often up to 102 µM), for inactives: top-dose activity, negative = inhibition, most hits filed as inhibitors | G9a H3K9 monomethylation, AlphaScreen, 2 h | 350,000 compounds, 8.8% hits; note: % is set by controls: 0 for no effect and ±100 for the full control effect; nearly all actives have a fitted effect of over 75% in size
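Quantitative HTS format: methyltransferase activity on a biotin-tagged H3K9 peptide is measured by AlphaScreen, using a rabbit anti-monomethyl-H3K9 antibody with streptavidin donor and anti-IgG acceptor beads. Final levels are 20 nM enzyme, 500 nM peptide, 20 uM SAM; 2 h RT.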
Starred values were filed as active, the others as inactive; ? = inconclusive; nt = no result shown; [ ] = dose if it differs, or a comment. In the library only some 12% were active in any assay of this set; here they are far more common. Calls come from the whole dose curve; as a rule, active = well fitted curve in the direction sought with a large enough effect; inconclusive = small, poorly fitted or top-dose-only effect, or another doubt; inactive = no such curve, though single readings can be large; an effect the other way counts as inactive or inconclusive. Potency is the fitted concentration of half-maximal effect.

SMILES	TDP1 block	JMJD2A Tudor inh	HP1b binding inh	Sfp inh	BAZ2B block	G9a inh
O=C(O)CSc1nnc(CNc2ccc(F)cc2)n1-c1ccccc1	nt	-16.1%	74.1%	4.0%	79.4µM*	-127.9%
COc1ccc(-c2nnc(SCC(=O)NCc3ccco3)o2)cc1	-6.7%	-26.7%	12.8%	-23.7%	-38.5%	?
O=C1C=CC(=O)N1c1cccc2cccnc12	nt	-35.9%	-14.1%	nt	nt	nt
CCN(CCNC(=O)C1CCN(S(=O)(=O)c2cccc3nsnc23)CC1)c1ccccc1	5.9%	?	-27.2%	-1.0%	?	50.1µM*
C=CCNC(=S)/N=c1/ccccn1C	7.1%	3.6%	16.8%	-29.0%	-14.0%	35.5µM*
CCC1=NN2C(=N)/C(=C/c3ccc(OS(=O)(=O)c4ccccc4)cc3)C(=O)N=C2S1	5.7%	-30.8%	5.0%	-8.7%	-5.2%	nt
CCOC(=O)c1c(C)[nH]c(C(=O)COc2ccc3ccc(=O)oc3c2)c1C	22.4µM*	-23.2%	-9.1%	nt	nt	nt
COC(=O)CSC1=C(C#N)C(=O)NC2(CCCCC2)S1	-2.6%	?	?	25.1µM*	-36.4%	?
COc1cccc(N2CCN(c3ccc4nnc(CCC(=O)Nc5cccc(C(C)=O)c5)n4n3)CC2)c1	-1.5%	15.8µM*	6.8%	8.4%	-10.5%	10.5%[59 µM]
Cc1cccc(NC(=S)NNC(=O)c2cc3c(s2)CCC(C)C3)c1C (stereo unspecified)	2.2%	?	-7.0%	4.9%	11.5%	?
COC(=O)[C@@H]1C[C@H]1[C@@H](NS(=O)(=O)c1ccc2ccccc2c1)c1ccccc1	11.1%	nt	nt	-4.2%	nt	nt
O=C(NC(=S)Nc1cccc(NC(=O)c2ccccc2)c1)c1cccc([N+](=O)[O-])c1	6.9%	-17.8%	-5.2%	22.5%	-28.7%	-7.4%[59 µM]
CCCCN(CC)C(=O)Nc1ccc2c(c1)N(C)C(=O)c1ccccc1S2	11.4%	?	-15.1%	nt	?	-37.4%[59 µM]
CCN1CCN(C(c2cccc(OC)c2)c2sc3nc(C)nn3c2O)CC1 (stereo unspecified)	0.0%	-24.0%	22.4%	2.8%	-0.5%	7.5%[59 µM]
O=C(N/N=C/c1cc([N+](=O)[O-])ccc1O)C1C2CCCCC21 (stereo unspecified)	5.9%	nt	nt	24.6%	44.7µM*	?
O=C(CC1SC(N2CCOCC2)=NC1=O)Nc1ccc(Cl)cc1 (stereo unspecified)	-3.4%	0.3%	30.9%	nt	6.9%	50.1µM*
CCOC(=O)N1CCC2(CC1)C(C#N)=C(N)Oc1c2c(C)nn1-c1cccc(Cl)c1	8.7%	?	-11.0%	2.6%	50.1µM*	?
CCc1ccc(CN(Cc2ccco2)C(=O)c2cc(-c3ccc(Cl)cc3)on2)cc1	5.7%	2.3%	77.2%	nt	4.2%	29.2%[59 µM]
CCC[C@H](NC(=O)[C@H](CC(C)C)N(C)C(=O)CNC(=O)[C@@H](NC(=O)[C@H](Cc1ccccc1)NC(=O)[C@H](CCCCN)NC(=O)[C@@H](N)CC(=O)O)C(C)C)C(N)=O	8.9%	nt	nt	3.1%	nt	nt
Cc1ccc(NC(=O)CN(C)C(=O)c2cc(-c3cccs3)nn2-c2ccccc2)cc1	1.9%	-27.5%	24.2%	nt	-2.7%	8.6%[12.7 µM]
Cc1ccc(N(CC(C)C)S(=O)(=O)c2nnc(NC(=O)c3cccs3)s2)cc1	1.3%	29.3%	64.0%	nt	12.6%	14.8%[59 µM]
Cc1occc1C(=O)NCc1ccco1	nt	-20.2%	-3.2%	-3.8%	?	10.1%[59 µM]
Cc1c(C(O)CN2CCN(Cc3ccc4c(c3)OCO4)CC2)c2ccccc2n1C (stereo unspecified)	4.7%	56.2µM*	-38.0%	1.2%	?	?
NC(=O)[C@@H]1CCOc2c(I)cc([N+](=O)[O-])cc2C(=O)N[C@@H](CO)C(=O)NCC(=O)N1	1.3%	-17.3%	40.0%	8.6%	-7.6%	44.7µM*
Cc1cccc(N2CC(C(=O)Nc3nnc(SCCC4OCCO4)s3)CC2=O)c1 (stereo unspecified)	3.1%	?	-8.2%	-24.5%	-24.7%	22.4µM*
SMILES	TDP1 block	JMJD2A Tudor inh	HP1b binding inh	Sfp inh	BAZ2B block	G9a inh
O=C(NC(=S)NNC(=O)c1ccco1)c1ccccc1	2.8%	-28.8%	18.6%	6.1%	4.3%	25.1µM*
CN(C)c1ncc2nc(-c3cccs3)c(=O)n(C3CC3)c2n1	nt	nt	nt	6.0%	nt	6.9%[12.7 µM]
CCN(CC)c1ccc(N)cc1	11.7%	17.8µM*	12.6µM*	nt	31.6µM*	-4.0%[0.501 µM]
C/C(=N\Nc1ccccn1)c1cccs1	5.3%	-15.3%	?	-26.2%	nt	-29.5%
O=[N+]([O-])c1ccc(Oc2cccc3cccnc23)c([N+](=O)[O-])c1	2.6%	-19.3%	-24.0%	?	?	?
CCCCCSc1nc2sc3c(c2c(=O)n1-c1ccc(OC)cc1)CCN(C(C)=O)C3	9.1%	?	-17.8%	nt	-37.8%	11.2µM*
O=[N+]([O-])c1ccc(SCCc2ccccn2)cc1	nt	-32.9%	-16.8%	?	-20.7%	12.6µM*
COc1ccc(CCN2CC(C(=O)Nc3cc(S(C)(=O)=O)ccc3Cl)CC2=O)cc1OC (stereo unspecified)	0.0%	-11.0%	8.9%	nt	-6.5%	7.1%
COc1ccc(C2C(C(=O)c3cccs3)=C(O)C(=O)N2CCN2CCOCC2)c(OC)c1 (stereo unspecified)	nt	-22.5%	8.8%	9.2%	-19.6%	50.1µM*
CC(OC(=O)[C@@H](NC(=O)c1ccco1)C(C)C)C(=O)Nc1ncc(Cl)cc1Cl (stereo partly specified)	-2.5%	-11.3%	24.5%	nt	nt	nt
COc1ccc(C(=O)N(Cc2ccco2)Cc2ccccc2F)cc1Cl	7.0%	-25.8%	50.6%	nt	-2.1%	14.3%[59 µM]
COC(=O)c1c(-c2ccc(C)cc2)csc1NC(=S)NC(=O)c1ccc(F)cc1	4.3%	-29.1%	13.5%	-26.6%	-14.4%	79.4µM*
Cc1cccnc1NC(=S)NCCc1ccccc1	9.9%	20µM*	?	39.8µM*	35.5µM*	0.708µM*
N#C/C(=C\c1ccccc1OCc1ccc(C(=O)O)cc1)c1ccccc1	0.0%	-16.1%	23.1%	6.8%	-10.2%	-40.2%
O=C(CSc1nnc(-c2ccncc2)n1-c1ccccc1)Nc1ccc(C(=O)O)cc1	8.1%	-9.0%	2.7%	-16.0%	3.8%	50.1µM*
CN1CCN(Cc2c(O)ccc3occ(C(=O)c4ccccc4)c23)CC1	5.3%	-15.5%	7.9%	8.2%	-3.8%	-9.1%[59 µM]
COc1ccc(C(=O)NC(=S)Nc2cccnc2)cc1Cl	9.9%	?	6.1%	2.1%	-2.6%	50.1µM*
